Assay results published in PubChem BioAssay (Tox21).
Records with an inconclusive call do not appear. A call without a number means that no potency is given here. More than one record can exist for a structure, and the calls need not agree. Calls of active or inactive are those of the source. Unless noted, calls follow the shape of the full dose curve.

Test system: not listed separately
Test: qHTS assay to identify small molecule agonists or antagonists of the thyroid stimulating hormone receptor (TSHR) signaling pathway - wild type cell line counter screen (AID 1259384)
Details: HEK293 wild type, cAMP HTRF counter-screen, active compounds read high; series mostly up to 92.4 µM
Summary of the method: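 Wild-type HEK293 cells were plated 18 h at 37 C/5% CO2, pin-dosed with compound plus Ro20-1724 medium, held 30 min at room temperature, then given cAMP-d2 and anti-cAMP-cryptate; fluorescence was read after 1 h. Fifteen concentrations, triplicate.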

| SMILES | outcome |
| --- | --- |
| O=C(O)c1cc(C(=O)O)cc(S(=O)(=O)O)c1 | inactive |
| CCN(CC)c1ccc(C(=O)c2ccccc2C(=O)O)c(O)c1 | inactive |
| CN(C)CCOCCN(C)C | inactive |
| CCCCCC(N)=O | inactive |

Target: Thyrotropin receptor (Homo sapiens) (UniProt P16473)
Test: qHTS assay to identify small molecule antagonists of the thyroid stimulating hormone receptor (TSHR) signaling pathway (AID 1259385); also: nearly all actives have a fitted effect of over 20% in size
Details: TSHR-HEK293 cAMP HTRF, TSH-stimulated antagonist mode; series mostly up to 92.4 µM
Summary of the method: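 TSHR-HEK293 cells were plated and held 18 h at 37C/5% CO2, then given compound plus Ro20-1724 and stimulated with TSH at 1.5 ng/mL final. After 30 min at room temperature, cAMP was detected with cAMP-d2/anti-cAMP-cryptate (1 h) by fluorescence.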

Thyrotropin receptor (Homo sapiens), sequence (P16473 whole entry, looked up): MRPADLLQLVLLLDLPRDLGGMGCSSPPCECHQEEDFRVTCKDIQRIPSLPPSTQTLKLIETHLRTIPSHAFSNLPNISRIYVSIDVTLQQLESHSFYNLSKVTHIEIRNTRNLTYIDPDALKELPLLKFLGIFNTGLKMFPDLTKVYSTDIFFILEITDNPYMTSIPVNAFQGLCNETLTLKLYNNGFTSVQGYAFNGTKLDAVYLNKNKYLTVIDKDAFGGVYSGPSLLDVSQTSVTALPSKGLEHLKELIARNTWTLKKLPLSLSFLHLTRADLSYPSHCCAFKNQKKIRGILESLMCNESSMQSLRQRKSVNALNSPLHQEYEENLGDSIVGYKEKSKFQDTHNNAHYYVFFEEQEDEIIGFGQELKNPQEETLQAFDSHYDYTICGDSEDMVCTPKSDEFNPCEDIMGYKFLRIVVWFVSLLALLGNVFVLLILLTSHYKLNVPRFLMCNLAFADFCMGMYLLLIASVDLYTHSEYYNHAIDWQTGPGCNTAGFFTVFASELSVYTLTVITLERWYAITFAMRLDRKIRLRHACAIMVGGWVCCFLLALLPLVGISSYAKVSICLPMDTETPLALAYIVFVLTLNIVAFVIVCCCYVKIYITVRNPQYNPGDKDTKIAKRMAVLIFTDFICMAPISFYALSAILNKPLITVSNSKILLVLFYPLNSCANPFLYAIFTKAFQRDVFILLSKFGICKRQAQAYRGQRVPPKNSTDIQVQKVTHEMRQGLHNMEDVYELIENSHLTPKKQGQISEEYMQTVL

| SMILES | Potency |
| --- | --- |
| CC1=CC(=O)NS(=O)(=O)O1 | inactive |
| Cc1cccnc1 | inactive |
| CC(=O)CC(=O)Nc1ccccc1 | inactive |
| COc1ccc2cc([C@H](C)C(=O)O)ccc2c1 | inactive |
| O=C(CC(C(=O)OC1CCCCC1)S(=O)(=O)O)OC1CCCCC1 (stereo not given) | inactive |
| O=c1[nH]c(=O)n([C@H]2CCCO2)cc1F | inactive |
| ON=C1CCCCC1 | inactive |
| O=c1[nH]nnc2ccccc12 | inactive |
| CN(C)CCC(c1ccc(Cl)cc1)c1ccccn1 (stereo not given) | inactive |
| CN(C)CCC(c1ccccc1)c1ccccn1 (stereo not given) | inactive |
| O=C1CCC(N2C(=O)c3ccccc3C2=O)C(=O)N1 (stereo not given) | inactive |
| CC1CCC2CC1C2(C)C (stereo not given) | inactive |
| O=C(Oc1ccccc1)c1ccccc1 | inactive |
| O=C(O)c1ccc(C(=O)O)cc1 | inactive |
| OCC(CO)(CBr)CBr | inactive |
| OCCOCCN1CCN(C2=Nc3ccccc3Sc3ccccc32)CC1 | inactive |

| SMILES | Potency |
| --- | --- |
| Cc1occc(=O)c1O | inactive |
| CCCCC(CC)CO (stereo not given) | inactive |
| CCCCCCCCCCCCCCCO | inactive |
| CCCCCC/C(C=O)=C\c1ccccc1 | inactive |
| Oc1cccc2ccccc12 | inactive |
| C=CCNC(N)=S | inactive |
| COc1ccc(Cl)cc1C(=O)NCCc1ccc(S(=O)(=O)NC(=O)NC2CCCCC2)cc1 | inactive |
| CCCCC(CC)COC(=O)CS (stereo not given) | inactive |
| COCCCOc1ccnc(CS(=O)c2nc3ccccc3[nH]2)c1C (stereo not given) | inactive |
| CCC(O)OCCCOC (stereo not given) | inactive |
| CCCCCCCCC/C=C/CC1CC(=O)OC1=O (stereo not given) | inactive |
| Cc1ccc(S(N)(=O)=O)cc1 | inactive |
| O=C(O)c1cc(C(=O)O)cc(S(=O)(=O)O)c1 | inactive |
| CCN(CC)c1ccc(C(=O)c2ccccc2C(=O)O)c(O)c1 | inactive |
| CN(C)CCOCCN(C)C | inactive |
| CCCCCC(N)=O | inactive |

Test system: not listed separately
Test: qHTS assay to identify small molecule agonists of the estrogen receptor alpha (ER-alpha) signaling pathway in the presence of an antagonist - cell viability counter screen (AID 1259386; active = well fitted cell-killing curve with a large enough effect in the repeat runs;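 also: cells exposed to compounds for 22 h at 37 °C before the viability read; nearly all actives have a fitted effect of over 30% in size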)
Details: VM7Luc4E2 viability, CellTiter-Fluor fluorescence, 22 h; series mostly up to 92.4 µM
Summary of the method: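 Using estrogen-depleted VM7Luc4E2 cells, the 15-concentration compound series was applied together with 10.0nM ICI-182,780 and incubated 22hr at 37C/5% CO2. Cell viability was then scored by CellTiter-Fluor.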

| SMILES | Potency |
| --- | --- |
| CC1=CC(=O)NS(=O)(=O)O1 | inactive |
| Cc1cccnc1 | inactive |
| O=C(O)[C@H](O)[C@@H](O)[C@H](O)[C@H](O)CO | inactive |
| C[C@H]1C[C@H]2[C@@H]3CCC4=CC(=O)C=C[C@]4(C)[C@@]3(F)[C@@H](O)C[C@]2(C)[C@@]1(O)C(=O)CO | inactive |
| CC(=O)CC(=O)Nc1ccccc1 | inactive |
| COc1ccc2cc([C@H](C)C(=O)O)ccc2c1 | inactive |
| CSCCC=O | inactive |
| O=C(CC(C(=O)OC1CCCCC1)S(=O)(=O)O)OC1CCCCC1 (stereo not given) | inactive |
| O=c1[nH]c(=O)n([C@H]2CCCO2)cc1F | inactive |
| ON=C1CCCCC1 | inactive |
| CC(C)CC(=O)CC(C)C | inactive |
| O=c1[nH]nnc2ccccc12 | inactive |
| CN(C)CCC(c1ccc(Cl)cc1)c1ccccn1 (stereo not given) | inactive |
| CN(C)CCC(c1ccccc1)c1ccccn1 (stereo not given) | inactive |
| O=C1CCC(N2C(=O)c3ccccc3C2=O)C(=O)N1 (stereo not given) | inactive |
| CC1CCC2CC1C2(C)C (stereo not given) | inactive |
| O=C(Oc1ccccc1)c1ccccc1 | inactive |
| O=C(O)c1ccc(C(=O)O)cc1 | inactive |
| OCC(CO)(CBr)CBr | inactive |
| OCCOCCN1CCN(C2=Nc3ccccc3Sc3ccccc32)CC1 | inactive |

| SMILES | Potency |
| --- | --- |
| Cc1occc(=O)c1O | inactive |
| CCCCC(CC)CO (stereo not given) | inactive |
| CCCCCCCCCCCCCCCO | inactive |
| CCCCCC/C(C=O)=C\c1ccccc1 | inactive |
| Nc1ccccc1[N+](=O)[O-] | inactive |
| Oc1cccc2ccccc12 | inactive |
| C=CCNC(N)=S | inactive |
| COc1ccc(Cl)cc1C(=O)NCCc1ccc(S(=O)(=O)NC(=O)NC2CCCCC2)cc1 | inactive |
| CCCC(C)=O | inactive |
| CCCSc1ccc2nc(NC(=O)OC)[nH]c2c1 | inactive |
| CCCCC(CC)COC(=O)CS (stereo not given) | inactive |
| COCCCOc1ccnc(CS(=O)c2nc3ccccc3[nH]2)c1C (stereo not given) | inactive |
| CCC(O)OCCCOC (stereo not given) | inactive |
| CCCCCCCCC/C=C/CC1CC(=O)OC1=O (stereo not given) | inactive |
| Cc1ccc(S(N)(=O)=O)cc1 | inactive |
| O=C(O)c1cc(C(=O)O)cc(S(=O)(=O)O)c1 | inactive |
| CCN(CC)c1ccc(C(=O)c2ccccc2C(=O)O)c(O)c1 | inactive |
| CN(C)CCOCCN(C)C | inactive |
| CCCCCC(N)=O | inactive |

Target: Progesterone receptor (Homo sapiens) (UniProt P06401)
Test: qHTS assay to identify small molecule agonists of the progesterone receptor (PR) signaling pathway (AID 1346784); also: nearly all actives have a fitted effect of over 30% in size; also: potency is read from the fitted curve at half-maximal effect
Details: PR-UAS-bla HEK293T, beta-lactamase FRET ratio, 16 h; series mostly up to 92.4 µM
Summary of the method: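 PR-UAS-bla HEK 293T cells carrying a UAS-driven beta-lactamase reporter were seeded in medium with 2% charcoal-stripped FBS, preincubated 6 hr at 37C, then exposed to compounds in DMSO for 16 hr; agonism was read by LiveBLAzer B/G FRET fluorescence.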

Progesterone receptor (Homo sapiens), sequence (P06401 whole entry, looked up): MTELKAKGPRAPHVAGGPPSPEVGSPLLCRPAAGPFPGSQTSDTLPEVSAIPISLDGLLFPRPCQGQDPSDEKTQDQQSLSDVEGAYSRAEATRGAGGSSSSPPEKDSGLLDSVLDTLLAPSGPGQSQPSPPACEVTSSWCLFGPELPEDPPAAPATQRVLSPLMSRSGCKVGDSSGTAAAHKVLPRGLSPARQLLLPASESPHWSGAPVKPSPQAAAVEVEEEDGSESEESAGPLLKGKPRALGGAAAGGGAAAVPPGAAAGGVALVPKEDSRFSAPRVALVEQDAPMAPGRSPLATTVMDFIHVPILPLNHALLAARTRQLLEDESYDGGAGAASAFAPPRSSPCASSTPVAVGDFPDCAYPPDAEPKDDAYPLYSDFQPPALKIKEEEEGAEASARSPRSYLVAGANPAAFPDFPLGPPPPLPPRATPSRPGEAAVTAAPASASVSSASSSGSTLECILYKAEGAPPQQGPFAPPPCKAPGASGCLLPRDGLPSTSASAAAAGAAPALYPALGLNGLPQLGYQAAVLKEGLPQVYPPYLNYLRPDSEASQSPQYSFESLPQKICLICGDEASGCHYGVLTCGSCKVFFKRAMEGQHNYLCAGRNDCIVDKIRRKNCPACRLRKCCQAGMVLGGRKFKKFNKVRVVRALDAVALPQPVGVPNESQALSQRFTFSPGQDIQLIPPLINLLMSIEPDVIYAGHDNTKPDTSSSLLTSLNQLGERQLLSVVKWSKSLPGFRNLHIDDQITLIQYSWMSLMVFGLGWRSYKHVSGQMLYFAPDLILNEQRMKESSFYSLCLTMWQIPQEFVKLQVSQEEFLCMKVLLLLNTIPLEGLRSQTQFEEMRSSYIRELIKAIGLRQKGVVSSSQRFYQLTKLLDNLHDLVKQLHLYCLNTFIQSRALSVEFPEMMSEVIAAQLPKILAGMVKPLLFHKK

| SMILES | Potency | activation |
| --- | --- | --- |
| CC1=CC(=O)NS(=O)(=O)O1 | inactive |  |
| Cc1cccnc1 | inactive |  |
| O=C(O)[C@H](O)[C@@H](O)[C@H](O)[C@H](O)CO | 2.43 µM (active) | -0.268% [at 3.27 µM] (inactive) |
| C[C@H]1C[C@H]2[C@@H]3CCC4=CC(=O)C=C[C@]4(C)[C@@]3(F)[C@@H](O)C[C@]2(C)[C@@]1(O)C(=O)CO | 11.9 µM (active) |  |
| CC(=O)CC(=O)Nc1ccccc1 | inactive |  |
| COc1ccc2cc([C@H](C)C(=O)O)ccc2c1 | inactive |  |
| CSCCC=O | inactive |  |
| O=C(CC(C(=O)OC1CCCCC1)S(=O)(=O)O)OC1CCCCC1 (stereo not given) | inactive |  |
| O=c1[nH]c(=O)n([C@H]2CCCO2)cc1F | inactive |  |
| ON=C1CCCCC1 | inactive |  |
| CC(C)CC(=O)CC(C)C | inactive |  |
| O=c1[nH]nnc2ccccc12 | inactive |  |
| CN(C)CCC(c1ccc(Cl)cc1)c1ccccn1 (stereo not given) | inactive |  |
| CN(C)CCC(c1ccccc1)c1ccccn1 (stereo not given) | inactive |  |
| O=C1CCC(N2C(=O)c3ccccc3C2=O)C(=O)N1 (stereo not given) | inactive |  |
| CC1CCC2CC1C2(C)C (stereo not given) | inactive |  |
| O=C(Oc1ccccc1)c1ccccc1 | inactive |  |
| O=C(O)c1ccc(C(=O)O)cc1 | inactive |  |
| OCC(CO)(CBr)CBr | inactive |  |
| OCCOCCN1CCN(C2=Nc3ccccc3Sc3ccccc32)CC1 | inactive |  |

| SMILES | Potency | activation |
| --- | --- | --- |
| Cc1occc(=O)c1O | inactive |  |
| CCCCC(CC)CO (stereo not given) | inactive |  |
| CCCCCCCCCCCCCCCO | inactive |  |
| CCCCCC/C(C=O)=C\c1ccccc1 | inactive |  |
| Nc1ccccc1[N+](=O)[O-] | inactive |  |
| Oc1cccc2ccccc12 | inactive |  |
| C=CCNC(N)=S | inactive |  |
| COc1ccc(Cl)cc1C(=O)NCCc1ccc(S(=O)(=O)NC(=O)NC2CCCCC2)cc1 | inactive |  |
| CCCC(C)=O | inactive |  |
| CCCSc1ccc2nc(NC(=O)OC)[nH]c2c1 | inactive |  |
| CCCCC(CC)COC(=O)CS (stereo not given) | inactive |  |
| COCCCOc1ccnc(CS(=O)c2nc3ccccc3[nH]2)c1C (stereo not given) | inactive |  |
| CCC(O)OCCCOC (stereo not given) | inactive |  |
| CCCCCCCCC/C=C/CC1CC(=O)OC1=O (stereo not given) | inactive |  |
| Cc1ccc(S(N)(=O)=O)cc1 | inactive |  |
| O=C(O)c1cc(C(=O)O)cc(S(=O)(=O)O)c1 | inactive |  |
| CCN(CC)c1ccc(C(=O)c2ccccc2C(=O)O)c(O)c1 | inactive |  |
| CN(C)CCOCCN(C)C | inactive |  |
| CCCCCC(N)=O | inactive |  |
